Results reported in the supplement of paper PMC6607015.
Counter-ions that a name gives are not always drawn.

Legend:
Details in all cases: compound concentration in added solution (µM; 5 µl added to 20 µl cells): 10; 18 h
A431 [1] = assay: LBPA endosome anti-LBPA integrated intensity (sum per cell), Z-score; higher = more LBPA staining
In short: (§1)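 In duplicate 384-well imaging plates, 3,500 HeLa MZ or A431 cells in 20 µl per well were seeded onto 5 µl of 10 µM compound solution. The cells were incubated for 18 h, fixed in 4% PFA and stained with 6C4 anti-LBPA antibody, filipin, propidium iodide and CellTracker green before four 20× images were acquired per well. Values are AcuityXpress-normalised Z-scores of per-cell integrated LBPA or filipin intensity, obtained by MetaXpress segmentation over the whole cell or in LBPA endosomes.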

HeLa MZ [2] = assay: as above
In short: as §1

A431 [3] = assay: whole-cell filipin (free cholesterol) integrated intensity, Z-score; higher = more cholesterol staining
In short: as §1

HeLa MZ [4] = assay: as above
In short: as §1

A431 [5] = assay: filipin (cholesterol) integrated intensity within LBPA endosomes, Z-score; higher = more cholesterol in LBPA endosomes
In short: as §1

HeLa MZ [6] = assay: as above
In short: as §1

Structure (SMILES)	LBPA endosome anti-LBPA integrated intensity (z-score) (A431 [1])	LBPA endosome anti-LBPA integrated intensity (z-score) (HeLa MZ [2])	whole-cell filipin (z-score) (A431 [3])	whole-cell filipin (z-score) (HeLa MZ [4])	filipin (z-score) (A431 [5])	filipin (z-score) (HeLa MZ [6])
CC(=O)Oc1ccccc1C(=O)O [Acetylsalicylic acid]	-0.437	-1.33	-0.0786	-0.536	-0.409	-0.51
Nc1c2c(nc3ccccc13)CCCC2 [Tacrine hydrochloride]	0.535	0.705	-0.59	0.0516	0.0216	0.583
CC[N+](C)(CC)CCOC(=O)C1c2ccccc2Oc2ccccc21 [Methantheline bromide]	-0.356	-0.164	-0.155	-0.214	-0.359	-0.379
Nc1nc(O)c2ncn(CCC(CO)CO)c2n1 [Penciclovir]	-0.596	-1.08	-0.223	0.234	-0.512	-0.438
CC(=O)O[C@H]1C[C@@H]2CC[C@@H]3[C@H](CC[C@@]4(C)[C@H]3C[C@H]([N+]3(C)CCCCC3)[C@@H]4OC(C)=O)[C@@]2(C)C[C@@H]1N1CCCCC1 [Vecuronium bromide]	-0.413	0.00655	0.0669	-0.181	-0.445	-0.215
CC1=C(/C=C/C(C)=C/C=C/C(C)=C\C(=O)O)C(C)(C)CCC1 [Isotretinoin]	-0.383	-0.562	-0.622	-0.961	-0.488	-0.54
C[C@H]1O[C@H](O[C@H]2[C@H](O)[C@@H](O)[C@@H](O[C@H]3[C@H](O)[C@@H](O)C(O)O[C@@H]3CO)O[C@@H]2CO)[C@H](O)[C@@H](O)[C@@H]1N[C@H]1C=C(CO)[C@@H](O)[C@H](O)[C@H]1O (some centres not stated) [Acarbose]	-0.482	-0.645	-0.828	-0.123	-0.508	-0.442
CO[C@H]1/C=C/O[C@@]2(C)Oc3c(C)c(O)c4c(c3C2=O)C2=NC3(CCN(CC(C)C)CC3)NC2=C(NC(=O)/C(C)=C\C=C\[C@H](C)[C@H](O)[C@@H](C)[C@@H](O)[C@@H](C)[C@H](OC(C)=O)[C@@H]1C)C4=O [Rifabutin]	-0.125	1.08	0.49	0.136	-0.0844	0.633
OCCN(CCO)c1nc(N2CCCCC2)c2nc(N(CCO)CCO)nc(N3CCCCC3)c2n1 [Dipyridamole]	0.808	0.577	-0.543	-0.536	-0.2	-0.39
CNCCCN1c2ccccc2CCc2ccccc21 [Desipramine hydrochloride]	2.09	0.947	1.99	0.636	2.34	2.58
CC[C@H]1OC(=O)C[C@@H](O)[C@H](C)[C@@H](O[C@@H]2O[C@H](C)[C@@H](O[C@H]3C[C@@](C)(O)[C@@H](O)[C@H](C)O3)[C@H](N(C)C)[C@H]2O)[C@@H](CC=O)C[C@@H](C)C(=O)/C=C/C(C)=C/[C@@H]1CO[C@@H]1O[C@H](C)[C@@H](O)[C@@H](OC)[C@H]1OC [Tylosin]	-0.392	0.456	-0.334	-0.339	-0.399	-0.321
CC(C)NCC(O)c1ccc(NS(C)(=O)=O)cc1 (configuration not stated) [Sotalol hydrochloride]	-0.295	-0.419	0.181	0.261	-0.181	-0.219
OC(CCN1CCCCC1)(c1ccccc1)C1CC2C=CC1C2 (configuration not stated) [Biperiden hydrochloride]	1.21	1.45	-0.251	-0.585	0.329	0.363
Cn1nnnc1SCC1=C(C(=O)O)N2C(=O)[C@@H](NC(=O)[C@H](O)c3ccccc3)[C@H]2SC1 [Cefamandole sodium salt]	-0.486	-0.416	-0.496	0.0398	-0.431	-0.551
CC(=O)O[C@]1(C(C)=O)CC[C@H]2[C@@H]3C=C(Cl)C4=CC(=O)[C@@H]5C[C@@H]5[C@]4(C)[C@H]3CC[C@@]21C [Cyproterone acetate]	-0.264	0.704	0.568	0.591	0.113	0.108
CC(C)NCC(O)c1ccc2ccccc2c1 (configuration not stated) [Pronethalol hydrochloride]	0.244	-0.115	0.379	0.0476	-0.072	-0.11
CC[C@H]1OC(=O)[C@H](C)[C@@H](O[C@H]2C[C@@](C)(OC)[C@@H](O)[C@H](C)O2)[C@H](C)[C@@H](O[C@@H]2O[C@H](C)C[C@H](N(C)C)[C@H]2O)[C@](C)(O)C[C@@H](C)C(=O)[C@H](C)[C@@H](O)[C@]1(C)O [Erythromycin]	0.476	-0.196	0.409	-0.0449	0.977	0.203
O=C(CCCN1CCN(c2ccccn2)CC1)c1ccc(F)cc1 [Azaperone]	-0.0879	0.592	0.0723	0.216	-0.168	0.329
CN1Cc2c(N)cccc2C(c2ccccc2)C1 (configuration not stated) [Nomifensine maleate]	-0.419	0.114	-0.627	-0.396	-0.47	-0.516
O=C1CC2(CCCC2)CC(=O)N1CCCCN1CCN(c2ncccn2)CC1 [Buspirone hydrochloride]	-0.302	-0.586	0.536	0.427	-0.00788	0.293
CN1CCC(=C2c3ccccc3Sc3ccccc32)CC1 [Pimethixene maleate]	2.35	1.97	0.776	-0.782	1.82	0.962
Clc1ccc(COC(Cn2ccnc2)c2ccc(Cl)cc2Cl)cc1 (configuration not stated) [Econazole nitrate]	0.0817	1.63	0.484	0.898	-0.0604	0.606
Cc1noc(NS(=O)(=O)c2ccc(N)cc2)c1C [Sulfisoxazole]	-0.641	-0.742	-0.79	-0.499	-0.574	-0.486
Cc1cccc(Nc2ccncc2S(=O)(=O)NC(=O)NC(C)C)c1 [Torsemide]	-0.347	-0.115	0.00281	0.228	-0.452	-0.394

Structure (SMILES)	LBPA endosome anti-LBPA integrated intensity (z-score) (A431 [1])	LBPA endosome anti-LBPA integrated intensity (z-score) (HeLa MZ [2])	whole-cell filipin (z-score) (A431 [3])	whole-cell filipin (z-score) (HeLa MZ [4])	filipin (z-score) (A431 [5])	filipin (z-score) (HeLa MZ [6])
Cn1c([N+](=O)[O-])cnc1COC(N)=O [Ronidazole]	-0.617	-0.899	-0.075	-0.4	-0.579	-0.485
CCc1c(C)[nH]c2c1C(=O)C(CN1CCOCC1)CC2 (configuration not stated) [Molindone hydrochloride]	-0.564	-0.568	-0.123	-0.707	-0.506	-0.344
CC(=O)N(CC(O)CO)c1c(I)c(C(=O)NCC(O)CO)c(I)c(C(=O)NCC(O)CO)c1I (configuration not stated) [Iohexol]	-0.463	0.247	-0.643	-0.949	-0.508	-0.655
Cc1oncc1C(=O)Nc1ccc(C(F)(F)F)cc1 [Leflunomide]	-0.572	-0.48	-0.143	-0.573	-0.693	-0.555
C[N+]1(C)CCC(OC(=O)C(O)(c2ccccc2)C2CCCC2)C1 (configuration not stated) [Glycopyrrolate]	-0.432	-0.329	-0.296	-0.075	-0.498	-0.443
COc1ccc([C@@H]2Sc3ccccc3N(CCN(C)C)C(=O)[C@@H]2OC(C)=O)cc1 [Diltiazem hydrochloride]	-0.508	0.314	-0.778	-0.456	-0.362	-0.144
O=C(CCCN1CC=C(n2c(=O)[nH]c3ccccc32)CC1)c1ccc(F)cc1 [Droperidol]	0.278	1.75	0.378	0.978	0.193	0.762
COc1ccc2c(c1)C(=O)N(CCc1ccc(S(=O)(=O)NC(=O)NC3CCCCC3)cc1)C(=O)C2(C)C [Gliquidone]	-0.483	0.216	-0.152	-0.511	-0.531	-0.598
COc1ccc(C(Cl)=C(c2ccc(OC)cc2)c2ccc(OC)cc2)cc1 [Chlorotrianisene]	-0.163	-0.13	0.392	-0.127	-0.183	-0.174
OC(Cn1cncn1)(Cn1cncn1)c1ccc(F)cc1F [Fluconazole]	-0.239	0.69	-0.0365	0.704	-0.366	-0.348
CN1CCN(C(c2ccccc2)c2ccc(Cl)cc2)CC1 (configuration not stated) [Chlorcyclizine hydrochloride]	1.56	0.74	1.78	-0.254	1.24	0.687
Clc1ccc(CSC(Cn2ccnc2)c2ccc(Cl)cc2Cl)cc1 (configuration not stated) [Sulconazole nitrate]	0.249	1.59	1.22	1.32	0.361	0.461
Cc1cn([C@H]2C=C[C@@H](CO)O2)c(=O)[nH]c1=O [Stavudine]	-0.301	0.24	0.0526	0.186	-0.48	-0.475
CC[C@H](C)C(=O)O[C@H]1CCC=C2C=C[C@H](C)[C@H](CC[C@@H]3C[C@@H](O)CC(=O)O3)[C@H]21 [Mevastatin]	-1.03	-2.17	-1	-0.345	-0.746	-0.0775
CCCCCCCN(CC)CCCC(O)c1ccc(NS(C)(=O)=O)cc1 (configuration not stated) [Ibutilide fumarate]	0.46	1.54	0.561	0.166	0.22	0.621
CNCCC(Oc1ccccc1OC)c1ccccc1 (configuration not stated) [Nisoxetine hydrochloride]	-0.0713	0.75	0.38	0.302	-0.0689	-0.0239
CC(=O)[C@H]1CC[C@H]2[C@@H]3CCC4=CC(=O)CC[C@]4(C)[C@H]3CC[C@]12C [Progesterone]	2.4	0.628	1.62	0.873	2.26	0.759
C[C@@H]1C[C@H]2[C@@H]3CCC4=CC(=O)C=C[C@]4(C)[C@@]3(Cl)[C@@H](O)C[C@]2(C)[C@@]1(OC(=O)c1ccco1)C(=O)CCl [Mometasone furoate]	-0.183	0.598	-0.317	1.11	-0.214	0.7
N=C(N)NC(=N)NCCc1ccccc1 [Phenformin hydrochloride]	-0.459	0.0471	-0.366	1.16	-0.42	-0.335
O=C(NCCN1CCOCC1)c1ccc(Cl)cc1 [Moclobemide]	-0.577	-0.12	-0.751	-0.413	-0.499	-0.447
C[C@]12CC[C@H]3C(=CCc4cc(O)ccc43)[C@@H]1CCC2=O [Equilin]	-0.185	0.864	-0.0277	0.614	-0.251	0.186
Cc1cnc(C(=O)O)c[n+]1[O-] [Acipimox]	-0.468	-0.426	-0.532	-0.464	-0.503	-0.519
C[C@]12C=CC(=O)C=C1CC[C@H]1[C@@H]3C[C@@H](O)[C@](O)(C(=O)CO)[C@@]3(C)C[C@H](O)[C@@]12F [Triamcinolone]	-0.203	-0.607	-0.346	-0.264	-0.211	-0.572
